Autofluor counter = flagged as autofluorescent in microsphere protease counterscreen | compound autofluorescence counterscreen, microsphere flow cytometry; stronger effect = higher value | fluorescence intensity (no concentration beside the values) | 360,000 tested, 3.1% active | AID 624483; in the data active = fluorescence intensity above about 16000; inconclusive = no clear call, values can overlap the other calls
MazEF act = activators of E. coli MazEF toxin-antitoxin RNase; P0AE70; FAM/BHQ RNA-DNA oligo cleavage fluorescence, 5 h; activation, % at 20 µM; 350,000 tested, 0.32% active; AID 504720; in the data active = activation above about 50%
Target sequence (P0AE70 whole entry, looked up): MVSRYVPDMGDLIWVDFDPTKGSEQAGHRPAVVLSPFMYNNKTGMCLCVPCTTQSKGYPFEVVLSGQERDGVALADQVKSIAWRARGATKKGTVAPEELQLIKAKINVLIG
Anthrax LF inh2 = inhibitors of Bacillus anthracis lethal factor protease; inhibition, % at 10 µM; 360,000 tested, 0.12% active; multiplex microsphere protease cleavage assay, LF; P15917
BoNT F protease = blocks Botulinum neurotoxin F light chain protease; Multiplex microsphere protease cleavage assay, flow cytometry; AID 588497; inhibition, % at 10 µM; 360,000 tested, 0.22% active; in the data active = inhibition above about 35%, passing the limit was not always enough; inconclusive = no clear call, values can overlap the other calls
BoNT-A LC inh2 = BoNT A light chain protease inhibition; multiplex microsphere protease substrate cleavage, flow cytometry; inhibition, % at 10 µM; 360,000 tested, 0.17% active; AID 588499
A number is an active result; . = inactive; ? = inconclusive; / = no result shown. Shown are actives, neighbours in structure and some others; about 3.7% of the full set was active somewhere. Cut-off read from the data, not from the text of the source, unless noted: active = inhibition above about 30%; inconclusive = no clear call, values can overlap the other calls; inactive = below that.

SMILES	Autofluor counter	MazEF act	Anthrax LF inh2	BoNT F protease	BoNT-A LC inh2
Cc1c(C(=O)NC(C)C)sc2ncn(CC(=O)N3CCC(C)CC3)c(=O)c12	19793	.	.	.	.
Cc1cc(C(=O)NC2CCCc3ccccc32)no1 (stereo unspecified)	.	.	.	.	.
COCCn1c(C(C)C)nc2sc3ccccc3c(=O)c2c1=O	19469	.	.	.	?
Cc1noc(C)c1COc1ccc(C(=O)NCCc2ccc(F)cc2)cc1	.	.	.	.	.
CCN1CCCc2cc(CN(CCN3CCOCC3)C(=O)Nc3ccc(C)c(C)c3)ccc21	20262	.	.	.	.
Cc1nc2sc(C(=O)OCC(=O)N3c4ccccc4CC3C)c(C)c2c(=O)[nH]1 (stereo unspecified)	.	72.2	.	.	.
CCOC(=O)c1c(NC(C)=O)sc2c1CCN(Cc1ccccc1)C2	.	.	.	.	.
COc1ccc(NC(=O)NCc2ccccn2)cc1OC	19081	.	.	.	.
CCCCn1c(-c2ccoc2C)n[nH]c1=S	23012	.	.	.	.
COC(=O)c1ccccc1NC(=O)Cn1cnc2c(cnn2-c2ccc(C)c(C)c2)c1=O	/	.	/	/	/
COC(=O)COc1nsnc1N1CCOCC1	24961	.	.	.	.
COC(=O)C[C@H]1C[C@@H]2c3cc(NC(=O)NC4CCCC4)ccc3O[C@@H]2[C@@H](CO)O1	.	.	.	.	.
COc1cccc(C(=O)N2CCC(C(=O)NCc3ccc(C)cc3)CC2)c1	.	.	.	.	.
COc1ccc(N2CCN(Cc3nc4ccsc4c(=O)[nH]3)CC2)cc1	20654	.	.	.	.
O=C(CCS(=O)(=O)Cc1ccccc1)N1CCN(c2ccccc2)CC1	.	.	.	.	?
COC(=O)c1ccc2c(c1)NC(=O)C(N1CCCCC1)S2 (stereo unspecified)	22781	.	.	.	.
O=C(/C=C/c1c(F)cccc1Cl)N1CCOCC1	.	.	.	.	.
O=C(c1ccc(-c2ccc(Cl)cc2)o1)N1CCN(c2ccc([N+](=O)[O-])cc2Cl)CC1	21861	.	.	.	.
CC(C)(C)c1nc(NCCN2CCOCC2)c2nnn(Cc3ccccc3Cl)c2n1	23490	.	.	.	.
O=c1oc(-c2cccs2)nc2sc3c(c12)CCC3	.	.	.	.	.
O=S1(=O)CC(N2CCC(Cc3ccccc3)CC2)CN1C1CCCC1 (stereo unspecified)	.	/	.	.	.
COC(=O)/C(=C/c1c[nH]c2ccccc12)NC(C)=O	.	.	.	.	.
O=C(CCN1CCCCC1)Nn1c(=S)[nH]c2ccccc2c1=O	23257	.	.	.	?
Cc1cc(C)c(C)c(S(=O)(=O)NC(C(=O)NCCc2ccco2)C(C)C)c1C (stereo unspecified)	.	.	.	.	.
CC(=O)Nc1ccc(NC(=O)CSc2nnc(C)n2-c2ccccc2)cc1	/	.	/	/	/
SMILES	Autofluor counter	MazEF act	Anthrax LF inh2	BoNT F protease	BoNT-A LC inh2
O=[N+]([O-])c1ccc(Cl)c(/C=N/N2CCN(Cc3ccc(Cl)cc3)CC2)c1	18114	.	.	.	?
COc1ccc2[nH]c3c(=O)n(CCCCC(=O)N4CCC(C(N)=O)CC4)c(=S)[nH]c3c2c1	20373	.	.	.	?
COc1ccc(-c2nnc3n2N=C(C)CS3)cc1	23552	.	.	.	?
CCn1c(SCc2nc3ccccc3[nH]2)nnc1-c1ccncc1	.	.	.	.	.
COc1ccc(-c2nc(CSCC(=O)NCCCN3CCCC3=O)c(C)o2)cc1OC	.	.	.	.	.
Cc1noc(C)c1S(=O)(=O)Nc1ccc2c(c1)C(=O)N([C@@H](C)CO)C[C@H](C)[C@@H](CN(C)Cc1ccc(C(F)(F)F)cc1)OCCCC[C@H](C)O2	.	.	.	.	.
CSCC[C@H](NC(=O)OC(C)(C)C)c1nnc(SCC=C(C)C)o1	25549	.	.	.	.
COCCNc1ncnc2c1ncn2[C@H]1CN(Cc2ccc(-c3ccccc3)cc2)C[C@@H](CO)O1	.	/	.	.	.
CC1=CC(C)C2COC(c3ccc[n+](C)c3)C1C2C (stereo unspecified)	.	.	.	.	.
Cc1nn(CC(=O)Nc2ccc3c(c2)nc2n3CCOC2)c(=O)c2ccccc12	21862	.	.	.	.
O=c1[nH]c(CN2CCN(c3ccc([N+](=O)[O-])cc3)CC2)nc2ccsc12	.	.	.	.	.
COc1cc2c3c(c1)-c1c(sn(-c4cc(OC)ccc4OC)c1=S)C(C)(C)N3C(=O)C2=O	21539	.	.	.	.
COc1ccc(CNS(=O)(=O)c2ccc3oc(C(=O)O)c(C)c3c2)cc1	.	.	.	.	.
Cc1cccc(NC(=O)Cn2c(=O)n(CCC(=O)NC3CCCC3)c(=O)c3ccccc32)c1	.	84	.	.	.
